The values below come from PubChem BioAssay (EPA / NIEHS).

Active and inactive are the calls of the source. The calls were made as follows: active = hit-call score of the fitted dose curve at least 0.9, where 1 is the maximum; inactive = score below 0.9.

The target in this assay is Hypoxia-inducible factor 1-alpha (Homo sapiens) (UniProt Q16665). Description: ATG_HIF1a_CIS: Attagene CIS-FACTORIAL HepG2 Assay for human Hypoxia Inducible Factor 1 (HIF1A) (AID 2282951). Conditions: HepG2 Attagene cis-factorial HIF1a reporter transcription; actives raise or lower the signal. The method, then: ATG_CIS is a cell-based, multiplexed-readout assay that uses HepG2, a human liver cell line, with measurements taken at 24 hours after chemical dosing in a 24-well plate.ATG_HIF1a_CIS is one of 52 assay component(s) measured or calculated from the ATG_CIS assay. It is designed to make measurements of mRNA induction, a form of inducible reporter, as detected with fluorescence intensity signals by Reverse transcription polymerase chain reaction (RT-PCR) and Capillary electrophoresis technology.Data from the assay component ATG_HIF1a_CIS was analyzed into 1 assay endpoint. This assay endpoint, ATG_HIF1a_CIS, was analyzed with bidirectional fitting relative to DMSO as the negative control and baseline of activity. Using a type of inducible reporter, measures of mRNA for gain or loss-of-signal activity can be used to understand the reporter gene at the transcription factor-level as they relate to the gene HIF1A. Furthermore, this assay endpoint can be referred to as a primary readout, because this assay has produced multiple assay endpoints where this one serves a reporter gene function. To generalize the intended target to other relatable targets, this assay endpoint is annotated to the dna binding intended target family, where the subfamily is basic helix-loop-helix protein.
Hypoxia-inducible factor 1-alpha (Homo sapiens), sequence (Q16665 whole entry, looked up): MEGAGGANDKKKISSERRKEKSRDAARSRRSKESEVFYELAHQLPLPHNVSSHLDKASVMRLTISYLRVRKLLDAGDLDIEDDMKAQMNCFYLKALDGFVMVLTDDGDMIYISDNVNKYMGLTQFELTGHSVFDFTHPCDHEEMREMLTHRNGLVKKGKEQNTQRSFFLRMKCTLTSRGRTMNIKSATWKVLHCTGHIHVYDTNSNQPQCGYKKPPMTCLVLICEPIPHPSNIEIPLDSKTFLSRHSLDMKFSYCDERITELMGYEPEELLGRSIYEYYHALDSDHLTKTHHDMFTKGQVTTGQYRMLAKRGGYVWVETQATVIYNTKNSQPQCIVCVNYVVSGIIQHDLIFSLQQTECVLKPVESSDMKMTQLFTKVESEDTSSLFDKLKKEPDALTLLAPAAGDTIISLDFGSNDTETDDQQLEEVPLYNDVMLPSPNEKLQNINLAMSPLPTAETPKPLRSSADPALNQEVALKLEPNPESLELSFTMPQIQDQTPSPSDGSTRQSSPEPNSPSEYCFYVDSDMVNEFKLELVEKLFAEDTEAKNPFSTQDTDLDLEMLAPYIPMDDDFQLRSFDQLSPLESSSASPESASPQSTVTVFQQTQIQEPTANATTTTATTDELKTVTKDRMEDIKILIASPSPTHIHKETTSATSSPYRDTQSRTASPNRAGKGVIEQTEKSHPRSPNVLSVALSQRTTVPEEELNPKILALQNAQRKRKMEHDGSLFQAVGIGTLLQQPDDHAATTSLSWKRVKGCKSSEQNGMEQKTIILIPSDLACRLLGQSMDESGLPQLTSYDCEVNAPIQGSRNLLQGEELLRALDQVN
Human liver HepG2 cells are transiently transfected with multiple reporter transcription units (MRTUs) in 6-well plates using FuGene 6 reagent (Roche; 3 ml FuGene/1 mg DNA). The MRTU constructs are regulated by a cis-regulating element (promoter). […] A major difference between the CIS and TRANS system is that in CIS activities of endogenous TFs are measured, whereas the TRANS assay evaluates changes in activities of exogenous, chimeric NR-Gal4 proteins. […] At the end of 24 hour incubation, total RNA was isolated using TriZol reagent (Invitrogen). The isolated RNA is then reverse-transcribed using oligo(dT) primer and Mo-MLV reverse transcriptase (Invitrogen) with DNAse I (Ambion) treatment for 30 min. The one-tenth of the produced cDNA was amplified by PCR using Taq DNA polymerase (Invitrogen) and two reporter sequence-specific primers. The PCR products were fluorescently labeled by primer extension with 6-arboxyfluorescein (6-FAM) 5'-labeled reporter sequence-specific primer (2 min at 95 C, 20 s at 68 C and 10 min at 72 C) and these products were digested with 5U of HpaI (New England Biolabs) for 2h at 37 C. The fragments were purified using Qiaquick PCR columns (Qiagen), analyzed on an ABI 3130xL genetic analyzer (Applied Biosystems) with peak positions identified by using a set of X-rhodamine (ROX)-labeled MapMarker1000 molecular weight standards (BioVentures). The raw capillary electrophoresis data was processed using Attagraph software (Attagene).
As usually defined, the AC50 is the concentration giving half of the maximal activity seen. As to `O=Cc1ccc(Cl)c([N+](=O)[O-])c1`, the half-maximal activity concentration (AC50) was 139 µM (active). With `Nc1cc([N+](=O)[O-])ccc1O`, the molecule was classed as inactive. As for `NCCCCCCN`, the molecule was classed as inactive. Still for that read-out and setting: the value for `OCC(CO)(CO)COCC(CO)(CO)CO` was “inactive”.

In the case of `O=C(O)c1cccc(C(F)(F)F)c1`, the call was inactive.

As for `CCCCNC(=O)NS(=O)(=O)c1ccc(N)cc1`, the molecule was classed as inactive. Same read-out and setting: then `CCCCC(CC)COCCC#N` (stereo not given), with “inactive”. On the same count and under the same terms, the value for `CCCCCCCCCCCCCCCCCC(=O)OCC(CC)CCCC` (stereo not given) was “inactive”. Take `CC(=O)C(=O)O`: the AC50 is 33.9 µM (active). Regarding `CCc1c(C)cc(N)c(CC)c1N`, the outcome was inactive. Still for that read-out and setting: the value for `O=C(O)Cc1cccc2ccccc12` was “inactive”; that for `NC(=O)NC1NC(=O)NC1=O` (stereo not given) was “inactive”; that for `C=C(C)[C@@H]1CC[C@@H](C)C[C@@H]1O` was “inactive”. Consider `CCCC(C)C=O` (stereo not given), for which the molecule was called inactive. In the case of `CCCCCCCCCCN`, the molecule was classed as inactive. The same measure, in the same setting: the value for `OCCOCCOCCOCCO` was “inactive”. On the same count and under the same terms, then `CNC[C@H](O)c1cccc(O)c1`, with “inactive”; and `CC(=O)O[C@H](CC(=O)[O-])C[N+](C)(C)C`, with “inactive”. Same read-out and setting: then `OCCOc1cccc(OCCO)c1`, with “inactive”. With `C=CC(C)(CCC=C(C)C)OC=O` (stereo not given), the result was inactive. Still for that read-out and setting: the value for `CC1CCC2CC1C2(C)C` (stereo not given) was “inactive”. The same measure, in the same setting: then `O=C1NC(=O)c2ccccc21`, with “inactive”; and `CCCc1ccccc1O`, with “inactive”; and `CCOC(=O)c1ccccc1OC`, with “inactive”. Still for that read-out and setting: the value for `CCCCCCCCC=O` was “inactive”; that for `CC1(C)[C@H]2CC[C@]1(C)[C@H](O)C2` was “inactive”. As to `CCCCCCC#CC(=O)OC`, the outcome was inactive. Same read-out and setting: the value for `CC(C)(N)CO` was “inactive”. With `CO[Si](CCCn1c(=O)n(CCC[Si](OC)(OC)OC)c(=O)n(CCC[Si](OC)(OC)OC)c1=O)(OC)OC`, the call was inactive. For `O=C(O)c1cn(-c2ccc(F)cc2)c2cc(N3CCNCC3)c(F)cc2c1=O`, the call was inactive.

In the case of `CCC(C(=O)NC(N)=O)c1ccccc1` (stereo not given), the molecule was classed as inactive. The same measure, in the same setting: then `O=C(O)CCSCCC(=O)O`, with “inactive”. On to `CCN(CC)c1ccc2c(-c3ccccc3C(=O)O)c3ccc(=[N+](CC)CC)cc-3oc2c1`, for which the concentration at half-maximal activity (AC50) is 154 µM (active).

On to `O=C1OC2(c3cc(Br)c(O)c(Br)c3Oc3c2cc(Br)c(O)c3Br)c2c(Cl)c(Cl)c(Cl)c(Cl)c21`, for which the outcome was inactive.

`O=Nc1ccc(Nc2ccccc2)cc1`: the half-maximal activity concentration (AC50) was 33.4 µM (active). On the same count and under the same terms, then `c1cc(C(c2ccc(OCC3CO3)cc2)c2ccc(OCC3CO3)cc2)ccc1OCC1CO1` (stereo not given), with 56.4 µM (active). As for `Clc1sc(Cl)c(Cl)c1Cl`, the result was inactive.

`O=S(=O)(O)c1ccc(O)c2ncccc12`: the molecule was called inactive.

Regarding `CCCCCCOC(=O)CC`, the molecule was called inactive. With `O=S(=O)(O)c1cccc2c(S(=O)(=O)O)cccc12`, the molecule was classed as inactive.
